In PubChem BioAssay (Tox21):
“And” between values parts separate entries of the source, which are not always exact repeats. Equal entries are not always repeated. Where a structure was tested more than once in an assay, its records may differ in their call. The source made the active and inactive calls. Unless noted, calls come from the whole dose curve; as a rule, active = well fitted curve in the direction sought with a large enough effect in the repeat runs; inconclusive = weak or mixed curves; inactive = no such curve, though single readings can be large; an effect the other way counts as inactive or inconclusive.

What was measured:
[1] = qHTS assay to identify small molecule antagonists of the thyroid receptor (TR) signaling pathway - cell viability counter screen (AID 743064); note: nearly all actives have a fitted effect of over 50% in size; note: potency is the fitted concentration of half-maximal effect
How it was run: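 In rat pituitary GH3.TRE-Luc reporter cells co-exposed to compound and 1 nM T3 for 23.5 h, cytotoxicity was assessed with CellTiter-Fluor in the same wells, read by fluorescence.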

[2] = qHTS assay to identify small molecule antagonists of the thyroid receptor (TR) signaling pathway (AID 743065); note: nearly all actives have a fitted effect of over 55% in size; note: potency is the fitted concentration of half-maximal effect
How it was run: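 Antagonism measured as loss of luciferase signal in GH3 cells stably carrying a TRE-luciferase reporter, co-treated with compound and T3 (1 nM final) for 23.5 h at 37 C. Viability was read in the same well by CellTiter-Fluor.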

[3] = tested on: thyroid hormone receptor (rat, GH3 cells); assay: qHTS assay to identify small molecule agonists of the thyroid receptor (TR) signaling pathway (AID 743066; calls by dose curve)
[4] = biological target: Estrogen receptor (Homo sapiens) (UniProt P03372); assay: qHTS assay to identify small molecule antagonists of the estrogen receptor alpha (ER-alpha) signaling pathway (AID 743069; active = well fitted curve in the direction sought with a large enough effect in the signal ratio in the repeat runs, not every such curve was filed as active; inconclusive = weak or mixed curves, or effect the other way; inactive = no such curve, though single readings can be large or run the other way; the % refers to the signal ratio; note: potency is the fitted concentration of half-maximal effect)
How it was run: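 ER-alpha-UAS-bla GripTite HEK293 line; 2% charcoal-stripped FBS overnight; plated, 4 hr 37C/5% CO2; cpd in DMSO + 17beta-estradiol, 18 hr 37C; LiveBLAzer B/G FRET substrate 2 hr RT; fluorescence intensity.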

[5] = biological target: Estrogen receptor (Homo sapiens) (UniProt P03372); assay: qHTS assay to identify small molecule agonists of the estrogen receptor alpha (ER-alpha) signaling pathway (AID 743075; calls by dose curve;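 note: HEK293 GripTite cells with ER-alpha and UAS-driven beta-lactamase reporter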)
[6] = biological target: Estrogen receptor (Homo sapiens) (UniProt P03372); assay: qHTS assay to identify small molecule agonists of the estrogen receptor alpha (ER-alpha) signaling pathway using the BG1 cell line (AID 743079); note: nearly all actives have a fitted effect of over 20% in size
[7] = qHTS assay to identify small molecule antagonists of the estrogen receptor alpha (ER-alpha) signaling pathway using the BG1 cell line (AID 743080; calls by dose curve;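 note: BG1 cells stimulated with 17beta-estradiol alongside compound; nearly all actives have a fitted effect of over 25% in size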; note: potency is the fitted concentration of half-maximal effect)
How it was run: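 Luciferase inhibition measured with ONE-Glo after 30 min at RT in BG1Luc4E2 cells given test compounds and 17beta-estradiol for 21.5 h at 37 C; CellTiter-Fluor viability read in the same wells beforehand.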

[8] = qHTS assay to identify small molecule antagonists of the estrogen receptor alpha (ER-alpha) signaling pathway using the BG1 cell line - cell viability counter screen (AID 743081);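 note: compound given together with 17beta-estradiol as the ER stimulus; series mostly up to about 70 µM; nearly all actives have a fitted effect of over 45% in size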
Aromatase (Homo sapiens) = Aromatase (Homo sapiens) (UniProt P11511); assay: qHTS assay to identify aromatase inhibitors (AID 743083); note: nearly all actives have a fitted effect of over 55% in size; note: potency is the fitted concentration of half-maximal effect
[9] = qHTS assay to identify aromatase inhibitors - cell viability counter screen (AID 743084);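 note: cells stimulated with testosterone during compound exposure; nearly all actives have a fitted effect of over 55% in size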; note: potency is the fitted concentration of half-maximal effect
[10] = biological target: Aryl hydrocarbon receptor (Homo sapiens) (UniProt P35869); assay: qHTS assay to identify small molecule that activate the aryl hydrocarbon receptor (AhR) signaling pathway (AID 743085);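 note: HG2L7.5c1 human HepG2 liver cells with stably integrated DRE-driven firefly reporter; series mostly up to about 70 µM; nearly all actives have a fitted effect of over 15% in size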
How it was run: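 AhR agonist activity is inferred from enhanced light output of a DRE-controlled firefly luciferase reporter in HepG2 cells, measured with ONE-Glo following 24 h treatment at 37C.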

[11] = qHTS assay to identify small molecule that activate the aryl hydrocarbon receptor (AhR) signaling pathway - cell viability counter screen (AID 743086); note: nearly all actives have a fitted effect of over 45% in size; note: potency is the fitted concentration of half-maximal effect
How it was run: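 Cytotoxicity counter screen: CellTiter-Fluor signal (30 min, 37 C) in 4000 HepG2 cells/well carrying the DRE-luciferase reporter, following 24 h compound exposure at 37 C.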

[12] = qHTS assay to identify small molecule antagonists of the peroxisome proliferator-activated receptor gamma (PPARg) signaling pathway - cell viability counter screen (AID 743194); note: nearly all actives have a fitted effect of over 55% in size; note: potency is the fitted concentration of half-maximal effect
How it was run: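 Viability was measured as CellTiter-Glo luminescence in GeneBLAzer PPARg UAS-bla HEK293H cells. These cells had been exposed 17 h at 37 C to compounds together with rosiglitazone at 50 nM final, with the beta-lactamase readout taken in the same wells.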

[13] = qHTS assay for small molecule agonists of the antioxidant response element (ARE) signaling pathway - cell viability counter screen (AID 743203; calls by dose curve; note: nearly all actives have a fitted effect of over 55% in size; note: potency is the fitted concentration of half-maximal effect)
How it was run: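 Following 16 hrs of compound treatment at 37C, HepG2 cells with an ARE-controlled beta-lactamase gene were lysed with CellTiter-Glo. Luminescence was read after 30 min at room temperature.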

[14] = qHTS assay for small molecule activators of the heat shock response signaling pathway - cell viability counter screen (AID 743209); note: nearly all actives have a fitted effect of over 50% in size; note: potency is the fitted concentration of half-maximal effect
How it was run: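 Readout: CellTiter-Glo luminescence, 30 min at room temperature. System: HSE-bla HeLa cells, 1500/well, plated overnight. Treatment: compounds in DMSO, 5 h at 37 C.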

[15] = qHTS assay to identify small molecule antagonists of the estrogen receptor alpha (ER-alpha) signaling pathway - cell viability counter screen (AID 743074; calls by dose curve;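 note: HEK293 cells carrying ER-alpha-UAS-bla reporter stimulated with 17beta-estradiol; nearly all actives have a fitted effect of over 45% in size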; note: potency is the fitted concentration of half-maximal effect)
[16] = biological target: Peroxisome proliferator-activated receptor gamma (Homo sapiens) (UniProt P37231); assay: qHTS assay to identify small molecule agonists of the peroxisome proliferator-activated receptor gamma (PPARg) signaling pathway (AID 743094; active = well fitted activation curve with a large enough effect in the signal ratio in the repeat runs, not every such curve was filed as active; inconclusive = weak or mixed curves, or effect the other way; inactive = no such curve, though single readings can be large or run the other way; the % refers to the signal ratio)
How it was run: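 Compounds dissolved in DMSO were added to PPARg UAS-bla HEK293H cells for 17 h at 37C, and reporter expression was quantified by fluorescence intensity after 1 h with LiveBLAzer B/G FRET substrate.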

[17] = qHTS assay for small molecule agonists of the antioxidant response element (ARE) signaling pathway (AID 743202; active = well fitted activation curve with a large enough effect in the signal ratio in the repeat runs, not every such curve was filed as active; inconclusive = weak or mixed curves, or effect the other way; inactive = no such curve, though single readings can be large or run the other way; the % refers to the signal ratio)
How it was run: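 Quantitative high-throughput format in HepG2 cells bearing an integrated ARE-beta-lactamase reporter. Compound exposure lasted 16 h at 37 C, and fluorescence was read 2 h after adding LiveBLAzer B/G substrate at room temperature.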

[18] = qHTS assay for small molecule activators of the heat shock response signaling pathway (AID 743210; active = well fitted activation curve with a large enough effect in the signal ratio in the repeat runs, with a control signal flat, not every such curve was filed as active; inconclusive = weak or mixed curves; the % refers to the signal ratio;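 note: HeLa cells with beta-lactamase reporter driven by heat shock elements; series mostly up to about 63 µM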)
How it was run: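 HeLa HSE-bla cells, overnight plating; cpd in DMSO 5 h, 37 C; LiveBLAzer B/G FRET substrate 2.5 h RT; fluorescence intensity read.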

[19] = biological target: Peroxisome proliferator-activated receptor gamma (Homo sapiens) (UniProt P37231); assay: qHTS assay to identify small molecule antagonists of the peroxisome proliferator-activated receptor gamma (PPARg) signaling pathway (AID 743191; calls by dose curve; note: nearly all actives have a fitted effect of over 30% in size; note: potency is the fitted concentration of half-maximal effect)
How it was run: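 Beta-lactamase reporter under UAS control in HEK293H PPARg-bla cells; compound treatment 17 h at 37C. Read-out: fluorescence intensity after 1 h room-temperature incubation with LiveBLAzer B/G FRET substrate.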

Measured: Potency

Chain of Estrogen receptor (Homo sapiens) (P03372 whole entry, looked up): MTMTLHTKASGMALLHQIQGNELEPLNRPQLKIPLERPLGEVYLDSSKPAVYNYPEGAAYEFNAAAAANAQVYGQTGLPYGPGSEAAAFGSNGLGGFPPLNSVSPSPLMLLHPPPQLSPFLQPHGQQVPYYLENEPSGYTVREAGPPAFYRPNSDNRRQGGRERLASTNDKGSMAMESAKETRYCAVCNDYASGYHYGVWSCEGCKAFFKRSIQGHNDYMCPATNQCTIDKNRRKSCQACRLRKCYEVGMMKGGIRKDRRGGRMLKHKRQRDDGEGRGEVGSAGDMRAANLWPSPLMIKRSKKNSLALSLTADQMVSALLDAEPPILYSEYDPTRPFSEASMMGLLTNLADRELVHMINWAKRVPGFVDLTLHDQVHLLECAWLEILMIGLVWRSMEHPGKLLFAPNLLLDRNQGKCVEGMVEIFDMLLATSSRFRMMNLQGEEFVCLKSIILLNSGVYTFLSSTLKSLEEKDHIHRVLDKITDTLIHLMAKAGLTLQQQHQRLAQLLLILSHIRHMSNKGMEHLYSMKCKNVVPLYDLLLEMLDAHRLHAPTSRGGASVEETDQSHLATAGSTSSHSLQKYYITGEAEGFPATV
Chain of Aromatase (Homo sapiens) (P11511 whole entry, looked up): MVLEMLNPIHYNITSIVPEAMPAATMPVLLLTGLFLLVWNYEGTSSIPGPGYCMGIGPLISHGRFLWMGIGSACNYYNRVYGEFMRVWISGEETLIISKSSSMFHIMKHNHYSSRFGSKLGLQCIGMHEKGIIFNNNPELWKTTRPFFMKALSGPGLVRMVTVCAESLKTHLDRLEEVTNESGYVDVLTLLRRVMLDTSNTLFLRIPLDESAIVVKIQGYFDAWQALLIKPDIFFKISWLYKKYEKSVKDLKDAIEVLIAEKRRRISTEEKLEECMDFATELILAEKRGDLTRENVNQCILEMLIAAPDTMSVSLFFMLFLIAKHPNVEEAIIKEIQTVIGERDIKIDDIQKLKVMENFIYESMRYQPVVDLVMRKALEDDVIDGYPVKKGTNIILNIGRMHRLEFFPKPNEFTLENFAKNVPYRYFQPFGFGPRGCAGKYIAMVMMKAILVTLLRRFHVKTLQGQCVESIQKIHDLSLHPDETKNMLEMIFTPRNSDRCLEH
Chain of Aryl hydrocarbon receptor (Homo sapiens) (P35869 whole entry, looked up): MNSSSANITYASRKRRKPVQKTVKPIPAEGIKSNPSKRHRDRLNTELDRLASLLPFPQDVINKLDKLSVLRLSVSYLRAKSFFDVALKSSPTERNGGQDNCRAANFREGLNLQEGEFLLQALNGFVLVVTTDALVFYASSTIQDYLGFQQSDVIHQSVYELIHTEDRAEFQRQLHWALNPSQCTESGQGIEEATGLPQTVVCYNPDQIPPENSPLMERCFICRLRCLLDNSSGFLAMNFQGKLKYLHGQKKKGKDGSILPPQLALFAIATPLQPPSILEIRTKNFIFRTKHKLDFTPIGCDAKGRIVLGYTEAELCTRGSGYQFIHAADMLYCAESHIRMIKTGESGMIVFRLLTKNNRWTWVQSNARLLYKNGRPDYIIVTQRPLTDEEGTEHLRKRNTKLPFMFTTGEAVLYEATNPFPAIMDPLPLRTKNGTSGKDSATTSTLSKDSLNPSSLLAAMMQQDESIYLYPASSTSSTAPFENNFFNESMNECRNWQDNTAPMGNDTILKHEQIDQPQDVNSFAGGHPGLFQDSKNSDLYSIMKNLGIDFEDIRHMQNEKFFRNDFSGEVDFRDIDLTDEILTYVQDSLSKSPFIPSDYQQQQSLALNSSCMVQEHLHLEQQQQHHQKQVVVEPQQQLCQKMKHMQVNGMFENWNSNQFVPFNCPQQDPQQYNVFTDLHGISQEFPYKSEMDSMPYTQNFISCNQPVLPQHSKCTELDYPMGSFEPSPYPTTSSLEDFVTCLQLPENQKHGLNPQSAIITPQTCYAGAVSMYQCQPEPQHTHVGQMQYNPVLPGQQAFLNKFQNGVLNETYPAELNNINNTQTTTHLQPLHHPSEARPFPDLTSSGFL
Chain of Peroxisome proliferator-activated receptor gamma (Homo sapiens) (P37231 whole entry, looked up): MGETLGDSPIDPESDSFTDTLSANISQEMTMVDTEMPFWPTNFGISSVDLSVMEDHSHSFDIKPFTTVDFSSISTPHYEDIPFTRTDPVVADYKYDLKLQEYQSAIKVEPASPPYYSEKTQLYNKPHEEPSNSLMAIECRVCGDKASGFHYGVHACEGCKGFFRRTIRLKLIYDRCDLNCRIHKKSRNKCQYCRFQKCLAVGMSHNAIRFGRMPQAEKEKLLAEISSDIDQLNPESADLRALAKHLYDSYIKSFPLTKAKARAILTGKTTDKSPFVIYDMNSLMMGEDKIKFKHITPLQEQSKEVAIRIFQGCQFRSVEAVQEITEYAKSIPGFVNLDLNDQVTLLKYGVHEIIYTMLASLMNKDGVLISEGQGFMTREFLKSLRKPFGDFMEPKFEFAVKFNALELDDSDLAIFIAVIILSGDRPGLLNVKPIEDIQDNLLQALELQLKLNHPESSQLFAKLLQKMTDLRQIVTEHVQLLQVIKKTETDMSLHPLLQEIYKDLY

CC(C)(c1ccccc1)c1ccc(Nc2ccc(C(C)(C)c3ccccc3)cc2)cc1
active: [4] 61.7 µM [cytotoxic]
not listed: [15] | [16] | [17] | [18] | [19]
inactive: all other assays above

CC(=O)CC(C)=O
not listed: [19]
inactive: all other assays above

Oc1ccc(Cl)cc1Cc1cc(Cl)ccc1O
inactive: [3] | [4] | [5] | [8] | [10] | [11]
22.3 µM (active) and inactive: [14]
active: [1] 18.8 µM and 15.6 µM and 27.3 µM | [2] 7.5 µM and 3.12 µM and 5.45 µM | [15] 49.9 µM and 38.9 µM | [7] 33.5 µM | Aromatase (Homo sapiens) 29.8 µM and 30.6 µM | [19] 9.95 µM and 26.6 µM | [12] 11.2 µM and 3.89 µM and 16.8 µM | [13] 27.8 µM and 54.5 µM

CC(C(O)c1ccc(O)cc1)N1CCC(Cc2ccccc2)CC1 (stereo unspecified)
active: [1] 21.1 µM | [2] 23.7 µM
not listed: [7] | [8] | [12]
inactive: all other assays above

CCCCCCCCCCCCCCCCCl
not listed: [10] | [17]
inactive: all other assays above

CCCCN(CCO)CCCC
not listed: [17]
inactive: all other assays above

CCn1cc(C(=O)O)c(=O)c2cc(F)c(N3CCNC(C)C3)c(F)c21 (stereo unspecified)
not listed: [16] | [19]
inactive: all other assays above

CCc1ccc(C(c2ccc(CC)cc2)C(Cl)Cl)cc1
not listed: [6] | [12] | [15] | [16]
inactive: all other assays above

Nc1cc(Cl)c(-c2cc(Cl)c(N)cc2Cl)cc1Cl
active: [1] 10.9 µM and 8.63 µM | [2] 1.53 µM and 1.54 µM | [4] 1.55 µM [inconclusive] and 19.5 µM [inconclusive] | [15] 48.9 µM and 24.5 µM | [7] 54.4 µM and 54.5 µM | Aromatase (Homo sapiens) 12.2 µM and 15.4 µM | [9] 48.5 µM | [12] 48.9 µM and 17.4 µM | [13] 61.1 µM and 21.7 µM | [14] 24.5 µM
inactive: [3] | [5] | [8] | [11]

COc1ccc(Cc2cnc(N)nc2N)cc1OC
not listed: [19]
inactive: all other assays above

Cc1scc2c1N(C(=O)CN1CCN(C)CC1)c1ccccc1NC2=O
not listed: [16]
inactive: all other assays above

O=C(O[C@@H]1Cc2c(O)cc(O)cc2O[C@@H]1c1cc(O)c(O)c(O)c1)c1cc(O)c(O)c(O)c1
active: [1] 48.7 µM and 52.5 µM | [2] 27.4 µM and 26.3 µM | [9] 30.7 µM and 46.8 µM | [11] 34.4 µM and 41.7 µM
not listed: [12] | [17] | [19]
inactive: all other assays above
